This is a sample that favours compounds with a hit; in the whole collection about 4.6% have one here.
CF NFkB block = inhibitors of PAF-induced NF-kB signaling, primary screen, cell-based, GFP fluorescence, uHTS. inhibition, % at 5 µM. KKLEB NF-kB-GFP reporter, GFP fluorescence overnight. 360,000 tested, 0.86% active;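 active means at least 50% inhibition at 5 µM, scaled per plate between neutral and stimulator controls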;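 further: PAF is a Pseudomonas aeruginosa culture filtrate used as stimulus; plate controls were PAF-stimulated DMSO wells for no effect and unstimulated DMSO wells for full effect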
Mdm2 MdmX PPI = inhibitors of human Mdm2-MdmX association, primary screen, cell-based, luminescence, split luciferase, SaOS-2, uHTS. SaOS-2 split-luciferase Mdm2/MdmX complementation. AID 485346, 2010. Protein Mdm4 (Homo sapiens) + E3 ubiquitin-protein ligase Mdm2 (Homo sapiens), …. inhibition, % at 8 µM. 330,000 tested, 3% active;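 active means inhibition of at least 50% at 8 µM in the primary screen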
Peg3 prom inh = Peg3 promoter-driven luciferase inhibitors, primary screen, cell-based, HeLa, luciferase luminescence | HeLa PEG-Prom luciferase reporter, overnight | inhibition, % at 20 µM | 360,000 tested, 1.7% active;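 active means inhibition of at least 50% at 20 µM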
KKLEB tox = cytotoxicity in KKLEB CF airway cells, primary screen, cytotoxicity control for CF NF-kB inhibitor project, cell-based, uHTS, fluorescence assay plates; KKLEB CF airway cells viability, ATPlite luminescence, overnight; hits give low values; cells stimulated with P. aeruginosa culture filtrate; activity change (cytotoxicity), % at 5 µM; 360,000 tested, 0.36% active; AID 602141, 2011;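 active means corrected activity change at or below -50% at 5 µM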
ABHD5-PLIN5 inh = ABHD5-PLIN5 interaction inhibitors, primary screen, cell lysate, split luciferase complementation, luminescence; Split G. princeps luciferase complementation, 4 h; inhibition, % at 4 µM; 360,000 tested, 0.78% active;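 active means inhibition above the mean inhibition across every tested compound plus 3 SD, cut at about 22% in these data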;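 further: 0% = DMSO only wells and the 100% control is not disclosed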
HIF-2a inh = HIF-2a reporter inhibitors, primary screen, luminescence, 786-0 RCC cells. 786-0 RCC cells HIF-2a reporter, luciferase luminescence, overnight. inhibition, % at 18.8 µM. 360,000 tested, 0.72% active;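 active means inhibition of the luminescence signal of 40% or more relative to plate controls, in a single-dose primary screen at 18.75 µM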
ABHD5-PLIN5 conf = ABHD5-PLIN5 interaction inhibitors, confirmation, biochemical, luminescence; shares compounds with ABHD5-PLIN5 inh; inhibition, % at 4 µM; 2,200 tested, 67% active; in the data active means inhibition above about 23%;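 further: 0% = DMSO vehicle wells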
HNF4 counter = HNF4 dimerization inhibitors, counter-screen for ABHD5-PLIN5 interaction inhibitor project, biochemical, split-luciferase complementation, luminescence; shares compounds with ABHD5-PLIN5 inh; inhibition, % at 4 µM; AID 651674, 2012; 2,200 tested, 77% active;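 active means mean inhibition across replicate wells exceeding the computed hit threshold, cut at about 13% in these data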;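 further: light from luciferase halves that rejoin when HNF4 fusion proteins dimerize; 0% = DMSO only wells and the 100% control is not given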
Numbers without * were called inactive; . = no result shown.

SMILES	CF NFkB block	Mdm2 MdmX PPI	Peg3 prom inh	KKLEB tox	ABHD5-PLIN5 inh	HIF-2a inh	ABHD5-PLIN5 conf	HNF4 counter
C=Cn1cc(CNC[C@H]2O[C@@H](n3ccc(N)nc3=O)[C@H](O)[C@@H]2O)c(C)n1	4.8	.	-5.4	4.4	5.7	-6.6	.	.
C[C@@H]1CN([C@H](C)CO)C(=O)CCCn2nncc2CO[C@@H]1CN(C)S(=O)(=O)c1ccc(C#N)cc1	0.4	.	-11.9	-0.8	0.0	5.5	.	.
COc1ccc2c3c(cccc13)C(=O)N(O)C2=O	-46.7	.	6.5	-0.3	6.0	6.0	.	.
COc1cc(CCCN2CCNC[C@H]2Cc2cccc3ccccc23)cc(OC)c1OC	4.7	15.8	-22.5	-17.1	7.7	4.8	.	.
COc1cc(/C=C(\C#N)C(=O)N2CCOCC2)ccc1OCc1ccccc1	-25.4	-32.0	-176.7	-1.0	0.8	-1.1	.	.
CC1(S(=O)(=O)O)CC(=O)c2ccccc2C1=O (stereo not drawn)	68.9*	24.5	10.3	28.5	29.2*	31.7	41.6*	56.1*
CC[n+]1c(/C=C/c2ccc(N(C)C)cc2)ccc2ccccc21	-35.0	.	49.4	-13.4	29.4*	-41.0	26.6*	27.9*
Cc1c(C(=O)Nc2cccc([N+](=O)[O-])c2)csc1-c1ccccc1	-17.3	45.1	-252.1	-25.5	-2.7	-363.4	.	.
O=C(NC(=S)Nc1ccccc1[N+](=O)[O-])c1ccccc1	-8.9	-27.5	-185.1	-1.2	0.3	-312.4	.	.
Cc1ccc2c(c1)c(C1=c3ccccc3=NC1=O)c(O)n2C	52.9*	15.8	21.2	-14.6	33.0*	42.3*	88.0*	108.0*
COc1cccc(C(=O)N(Cc2ccccc2)Cc2cc3cc4c(cc3[nH]c2=O)OCCO4)c1	3.8	24.1	27.4	-6.1	-2.2	18.8	.	.
Cc1nc2scc(-c3ccco3)c2c(=O)n1/N=C/N(C)C	19.0	-4.0	12.0	-5.5	42.6*	10.2	18.6	28.9*
N#Cc1ccc(/C=C/C(=O)c2ccc3c(c2)OCO3)cc1	-3.7	27.6	14.7	-6.9	32.5*	-37.1	88.1*	82.2*
Cc1nn(C)c(C)c1N1C(=O)c2cccc3c(N)ccc(c23)C1=O	3.2	.	8.4	5.6	-2.4	7.2	.	.
Cc1ccc(C(=O)/C=C/c2ccc3ncccc3c2)cc1	34.0	11.4	5.4	-0.5	37.6*	-57.0	78.0*	78.2*
O=C1NC[C@@H](CCCCN2C[C@H](Cc3ccc(O)cc3)N(CCc3ccccc3)C(=O)C2=O)N(CCc2ccccc2)C1=O	.	.	.	.	12.8	9.1	.	.
C=CCNC(=O)/C(C#N)=C/c1c(C)nn(-c2ccc(Cl)cc2)c1Cl	23.4	20.0	6.2	-11.9	33.8*	18.2	40.9*	45.4*
Cc1ccc(S(=O)(=O)CCC(=O)NC2CCCC2)cc1	-33.4	18.8	14.2	4.4	-1.2	4.6	.	.
CC(=O)NCc1ccc(C(=O)CN2C(=O)NC3(CCCCC3C)C2=O)s1 (stereo not drawn)	8.8	-3.5	5.8	5.0	0.9	3.2	.	.
COc1ccc(/C=C/C(=O)c2ccc3c(c2)OCO3)cc1OC	-19.0	19.9	-23.7	-8.6	-6.5	-34.8	.	.
COc1cc(/C=N/NC(=O)Cn2nc([N+](=O)[O-])cc2C)cc(Br)c1OCc1ccccc1	-5.4	16.5	11.7	3.5	-2.1	9.2	.	.
O=C(CC(Nc1ccccc1Cl)C(=O)O)c1ccccc1 (stereo not drawn)	-6.0	-11.5	-84.0	-7.1	82.6*	-167.2	29.1*	96.6*
O=C(C=Cc1cccc(Cl)c1)c1ccccc1	23.8	.	101.9*	5.3	51.3*	-228.0	97.5*	93.9*
Cc1ccc(OCCNc2cc(N3CCN(CCO)CC3)ccc2[N+](=O)[O-])cc1C	-4.5	40.2	-5.4	0.3	30.9*	-11.2	4.9	14.1*
Cc1sc2ncn(CC(=O)NCc3ccco3)c(=O)c2c1-c1ccc(F)cc1	30.5	13.3	12.4	-38.9	28.7*	6.7	55.9*	61.7*
SMILES	CF NFkB block	Mdm2 MdmX PPI	Peg3 prom inh	KKLEB tox	ABHD5-PLIN5 inh	HIF-2a inh	ABHD5-PLIN5 conf	HNF4 counter
CCOC(=O)C1CCCN(c2ccc(NC(=O)c3snc4c(=O)[nH]cnc34)cc2)C1 (stereo not drawn)	-8.8	-17.3	-20.0	7.5	-5.7	-13.7	.	.
Cc1ccccc1Cn1c(O)c(N=NC(=S)Nc2ccccc2F)c2ccccc21	-10.0	40.3	22.5	3.5	-4.0	9.4	.	.
CC(C)C[C@@H](NC(=O)C1CCC(CNC(=O)[C@@H]2CCCN2C(=O)OC(C)(C)C)CC1)C(=O)O (stereo partly drawn)	2.9	-7.8	5.2	6.5	-2.4	13.8	.	.
Cc1noc(C)c1C(=O)N1CCC1(C)C(=O)NS(=O)(=O)c1ccccc1C(F)(F)F (stereo not drawn)	11.5	.	11.1	-8.3	2.1	2.8	.	.
COC(=O)Nc1ccc(N2CCOCC2)c(S(=O)(=O)N2CCOCC2)c1	0.8	7.4	0.2	-1.4	-9.1	8.4	.	.
NC(=O)c1ccccc1NC(=O)COc1ccc(Cl)cc1	2.7	-68.0	-274.2	-4.5	46.3*	-310.9	4.8	-1.8
CN(C)CCOC1(Cc2ccc(F)cc2)CCC(C(C)(C)C)CC1 (stereo not drawn)	9.4	.	8.3	15.2	25.2*	-2.7	32.7*	5.0
O=C(NCCO)c1c(O)c2cccc3c2n(c1=O)CC3	-17.5	-12.3	-51.5	-0.1	0.2	-15.1	.	.
CNC(=S)N(C)/N=C1/C(=O)N(Cc2c(Cl)cccc2Cl)c2ccccc21	23.0	43.0	26.7	11.7	26.7*	10.9	-3.8	15.9*
O=C(C=Cc1ccccc1F)c1ccccc1	-6.6	.	11.5	-0.7	68.7*	-45.4	86.7*	79.0*
